Experimental data: paper PMC5540273 (PLoS ONE, 2017)

Columns and labels:
Conditions in all cases: concentration: 1 μM, replicates: in singlicate; n = 1
VEGFR2 = tested on: T1, VEGFR2
T1 construct: gene KDR

VPS34 = tested on: T2, VPS34
T2 construct: gene PIK3C3

VRK2 = tested on: VRK2
WEE1 = tested on: WEE1
WEE2 = tested on: WEE2
WNK1 = tested on: WNK1
WNK2 = tested on: WNK2
WNK3 = tested on: WNK3
WNK4 = tested on: WNK4
YANK1 = tested on: T3, YANK1
T3 construct: gene STK32A

YANK2 = tested on: T4, YANK2
T4 construct: gene STK32B

YANK3 = tested on: T5, YANK3
T5 construct: gene STK32C

YES = tested on: T6, YES
T6 construct: gene YES1

YSK1 = tested on: T7, YSK1
T7 construct: gene STK25

YSK4 = tested on: T8, YSK4
T8 construct: gene MAP3K19

ZAK = tested on: ZAK
ZAP70 = tested on: ZAP70
p38-alpha = tested on: T9, p38-alpha
T9 construct: gene MAPK14

p38-beta = tested on: T10, p38-beta
T10 construct: gene MAPK11

p38-delta = tested on: p38-delta
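Note: KINOMEscan kinase panel screen.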

SMILES | %Inh (VEGFR2) | %Inh (VPS34) | %Inh (VRK2) | %Inh (WEE1) | %Inh (WEE2) | %Inh (WNK1) | %Inh (WNK2) | %Inh (WNK3) | %Inh (WNK4) | %Inh (YANK1) | %Inh (YANK2) | %Inh (YANK3) | %Inh (YES) | %Inh (YSK1) | %Inh (YSK4) | %Inh (ZAK) | %Inh (ZAP70) | %Inh (p38-alpha) | %Inh (p38-beta) | %Inh (p38-delta)
COC(=O)C(NC(=O)NC1CCN(c2ccnc(Nc3ccc(F)cc3)n2)C1)c1ccccc1 (centres unmarked) [GSK1379712] | 14% | 0% | 24% | 9% | 0% | 22% | 28% | 36% | 25% | 0% | 0% | 0% | 0% | 14% | 32% | 0% | 4% | 12% | 0% | 37%
Cc1ccc(NC(=O)Nc2ccc(Cl)cc2)cc1-c1ccc(C(=O)Nc2ccncc2)cc1 [GSK1398472] | 9% | 0% | 0% | 16% | 5% | 7% | 0% | 13% | 23% | 1% | 4% | 0% | 17% | 15% | 56% | 64% | 7% | 72% | 34% | 42%
COc1ccc(Nc2nccc(-c3ccc(NC(=O)c4cc5cc(F)ccc5[nH]4)cc3)n2)cc1 [GSK1229496] | 0% | 2% | 0% | 7% | 0% | 0% | 14% | 18% | 51% | 0% | 0% | 0% | 0% | 0% | 8% | 6% | 0% | 4% | 0% | 43%
COc1ccc(-c2coc3ccc(-c4nnc(C)o4)cc23)cc1 | 0% | 0% | 0% | 0% | 4% | 0% | 32% | 0% | 0% | 0% | 9% | 9% | 0% | 1% | 0% | 0% | 18% | 0% | 14% | 0%
CCCCc1nn2ncccc2c1-c1ccnc(NC2CC2)n1 [GW684374] | 0% | 0% | 4% | 34% | 0% | 3% | 15% | 26% | 14% | 6% | 3% | 0% | 0% | 25% | 18% | 24% | 0% | 61% | 0% | 40%
CNc1nc(-c2ccc3c(N)n[nH]c3c2)cc(N2C[C@@H](C(=O)Nc3ccccc3)CC[C@H]2C)n1 [GSK2298859] | 0% | 7% | 0% | 9% | 0% | 0% | 0% | 33% | 29% | 46% | 89% | 32% | 2% | 0% | 17% | 0% | 0% | 22% | 0% | 0%
CCn1c(-c2c(N)noc2C)nc2cnccc21 [SB-737856] | 0% | 0% | 0% | 18% | 11% | 20% | 0% | 17% | 78% | 9% | 0% | 17% | 19% | 58% | 44% | 30% | 0% | 0% | 0% | 16%
NS(=O)(=O)c1cccc(N/C=C2\C(=O)Nc3ccc(S(=O)(=O)Cc4c(Cl)cccc4Cl)cc32)c1 [GSK398099] | 0% | 0% | 0% | 10% | 20% | 20% | 8% | 0% | 0% | 1% | 0% | 12% | 22% | 0% | 39% | 4% | 20% | 0% | 0% | 27%
Fc1ccc(-c2nc[nH]c2-c2ccncc2)cc1 [SB-217360] | 0% | 26% | 19% | 4% | 0% | 11% | 0% | 9% | 2% | 7% | 28% | 0% | 0% | 0% | 22% | 0% | 0% | 97.9% | 21% | 0%
Cc1c(Cn2c(C)c(C)n3c(=O)cc(N4CCOCC4)nc23)cccc1C(F)(F)F [GSK2328680] | 0% | 20% | 0% | 9% | 14% | 0% | 0% | 0% | 0% | 6% | 0% | 0% | 7% | 14% | 0% | 16% | 0% | 21% | 0% | 33%
